Source: PubChem BioAssay (NCI)
This is part of a sample that, as a whole, favours compounds with a hit. Of some 79,000 tested, about 15% had one in any assay. The source made the active and inactive calls. No stated cut-off is given here; in the data, active means growth inhibition above about 70%; inactive means the rest.

Assays:
[1] = NCI Yeast Anticancer Drug Screen. Data for the rad50 strain (AID 155);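 further: 0% = growth of vehicle-only cultures of the same strain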; conditions: S. cerevisiae rad50 strain growth inhibition, active compounds read high; at 50.0 µM unless noted
Outline: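 A DNA repair-deficient yeast mutant serves as the test organism; compound-induced growth inhibition is calculated against vehicle-treated cells.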

[2] = NCI Yeast Anticancer Drug Screen. Data for the mec2-1 strain (AID 157); conditions: S. cerevisiae mec2-1 strain, active compounds read high; at 50.0 µM unless noted
Outline: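 Mutant yeast (mec2-1) grown with compound; growth inhibition relative to vehicle control reported.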

[3] = NCI Yeast Anticancer Drug Screen. Data for the sgs1 mgt1 strain (AID 161);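 further: 0% = growth of cultures given vehicle only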; conditions: S. cerevisiae sgs1 mgt1 strain, active compounds read high; at 50.0 µM unless noted
Outline: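 Compounds are added to genetically altered yeast, and growth is compared with cultures given vehicle alone to give percent inhibition.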

[4] = NCI Yeast Anticancer Drug Screen. Data for the cln2 rad14 strain (AID 165);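 further: 0% = growth equal to vehicle treated cultures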; conditions: S. cerevisiae cln2 rad14 strain, active compounds read high; at 50.0 µM unless noted
Outline: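 Readout is yeast growth inhibition versus vehicle-treated controls, using a strain with cln2 and rad14 alterations exposed to compound.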

[5] = NCI Yeast Anticancer Drug Screen. Data for the bub3 strain (AID 167); conditions: S. cerevisiae bub3 mutant strain, active compounds read high; at 50.0 µM unless noted
Outline: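 Inhibition values come from growth of compound-treated mutant yeast normalised to vehicle-treated controls.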

[6] = NCI Yeast Anticancer Drug Screen. Data for the mlh1 rad18 strain (AID 175); conditions: S. cerevisiae mlh1 rad18 strain growth inhibition, active compounds read high; at 50.0 µM unless noted
Outline: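 Genetically defined yeast (DNA repair-deficient) exposed to compounds; growth inhibition determined relative to vehicle.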

Measured: growth inhibition

O=C(O)CCCCCCC(=O)O
inactive: [1] 2.1% | [2] -4.85% | [3] 2.85% | [4] 2.95% | [5] 0.9% | [6] -2.3%

CCOC(=O)/C(=N/Nc1ccc(Cl)cc1)N1C(=S)C=C(C)NN(C)C1=S
inactive: [1] -6.35% | [2] -13.4% | [3] -22.1% | [4] -6.4% | [5] -4.8% | [6] 8.15%

COC(=O)c1cc2c(cc1/C=C/C=O)OCO2
inactive: [1] -20% | [2] -15.8% | [3] -19.4% | [4] -27.9% | [5] -11% | [6] 13.8%

CC/C(CC(=O)CCC(=O)Nc1c(C)cccc1C)=N\NC(=O)NN
inactive: [1] -19.4% | [2] -22% | [3] -4.15% | [4] 24.6% | [5] 3% | [6] -8.5%

N#C/C(=C\c1ccc(Cl)cc1Cl)C(=O)N/N=C/c1ccc(Cl)cc1Cl
inactive: [1] 62.8% | [2] 37.8% | [3] 27.8% | [4] 58.2% | [6] 23.6%
active: [5] 98%

O=C1OC(C2OC(=O)C(=O)C2C2CCCCCCC2=O)C(C2CCCCCCC2=O)C1=O (centres undefined)
inactive: [1] 45.5% | [2] 9.15% | [3] 29.4% | [4] 32.9% | [5] 39.2% | [6] 26.4%

CCN(CC)C(=O)N(O)C1CCCCC1
inactive: [1] -35.4% | [2] 2.2% | [3] -14.9% | [4] 8.05% | [5] 4.75% | [6] -7.2%

OC1COC(c2ccccc2)OC1 (centres undefined)
inactive: [1] -7.15% | [2] -2.1% | [3] 4.15% | [4] -5.85% | [5] -1.75% | [6] 24.6%

Nn1c(-c2ccccc2)nc2ccc(Br)cc2c1=O
inactive: [1] 0.95% | [2] 7.55% | [3] 18.5% | [4] 24.8% | [5] 7.95% | [6] 43.5%

CCCCCCCCN1CCOCCOCCN(CCCCCCCC)c2nc(Cl)nc(n2)NCCOCCOCCNc2nc(Cl)nc1n2
inactive: [1] 7.8% | [2] -16.1% | [3] -21.8% | [4] -9.7% | [5] -5% | [6] 7.7%

Cc1cc2ccccc2c[n+]1CC(O)C[n+]1cc2ccccc2cc1C
inactive: [1] -18.9% | [2] -31.1% | [3] -36.4% | [4] -27.7% | [5] -45% | [6] -0.8%

NC(=O)CC[n+]1ccccc1
inactive: [1] 11.1% | [2] -29.3% | [3] 6.5% | [4] 11.7% | [5] -19.4% | [6] 7.2%

O=C(N/N=C/c1ccc2c(c1)OCO2)c1ccccc1
inactive: [1] 12.7% | [2] -11.1% | [3] 6.25% | [4] -35.5% | [5] 1.8% | [6] 22.4%

O=c1[nH]c(Br)nc2c(N3CCCCC3)c[nH]c12
inactive: [1] 12.7% | [2] -0.45% | [3] -7.2% | [4] 4.35% | [5] -3.05% | [6] 11.6%

CCOC(=O)C/C(O)=C(/C=N/C(=S)NNC(C)=O)C(=O)OCC
inactive: [1] -27.1% | [2] -28.9% | [3] -32.2% | [4] 2.65% | [5] -19.6% | [6] -8.65%

Cc1cc([N+](=O)[O-])cc(Br)c1N
inactive: [1] 23.1% | [2] 11.1% | [3] -1.6% | [4] 3.25% | [5] 0.25% | [6] 25.4%

O=C(O)/C(I)=C(\I)c1ccccc1
inactive: [1] -0.55% | [2] -6.7% | [3] 4.7% | [4] -9.3% | [5] 2.45% | [6] 8.5%

CC1(C)OC(CCl)C2OC(C)(C)OC(CCl)C2O1 (centres undefined)
inactive: [1] 11.1% | [2] 9.3% | [3] -7.35% | [4] 3.85% | [5] -4.95% | [6] 2.75%

CCOc1ccc(/C=C/C(=O)c2sc(NNC(C)=O)nc2C)cc1
inactive: [1] 20.1% | [2] 25.1% | [3] -11.6% | [4] 12.7% | [5] 25.9% | [6] 22.4%

CC1(C)OCC[C@@H]1[Si](C)(C)C
inactive: [1] 17.6% | [2] 21.6% | [3] 14.2% | [4] 2.8% | [5] -3.45% | [6] -19.6%

CCOP(=O)(C/C(=N/NC(C)(C)C)C(=O)Nc1nc2ccc(C)cc2s1)OCC
inactive: [1] -14% | [2] 3.7% | [3] -26.1% | [4] -30.4% | [5] -0.5% | [6] -18.6%

CCOc1ccccc1/C=C1\N=C(c2ccc([N+](=O)[O-])cc2)OC1=O
inactive: [1] 22.5% | [2] 21.2% | [3] 38.7% | [4] 25.5% | [5] 30.1% | [6] 31%

N=c1oc2ccc(Cl)cc2cc1C(=O)Nc1ccccc1
inactive: [1] 32.2% | [2] 32.7% | [3] -10.6% | [4] 14.1% | [5] 15.6% | [6] -35%

COc1cc(OC)c2c(c1)C(C)(C)CCC2(C)C
inactive: [1] 9.2% | [2] 2.9% | [3] -7.45% | [4] -23.4% | [5] 16.2% | [6] 4.4%

Cc1nc2ccccc2c(=O)n1NC(=O)Cc1ccccc1
inactive: [1] -22.6% | [2] -11.1% | [3] -7.45% | [4] 2.2% | [5] -12.4% | [6] -23.1%

O=C(O)CC1NC(/C(=C/c2ccccc2O)NC(=O)c2ccccc2)OC1=O (centres undefined)
inactive: [1] -1.5% | [2] -5.85% | [3] 15.5% | [4] -5.95% | [5] 15.2% | [6] -28.7%

CC(=C(C#N)C#N)c1csc2ccccc12
inactive: [1] 9.1% | [2] 14.8% | [3] -4.35% | [4] -34.5% | [5] -14.8% | [6] 21.9%

O=c1[nH]c(=O)n(C2CC(O)C(CO)O2)cc1C#Cc1c(F)c(F)c(F)c(F)c1F (centres undefined)
inactive: [1] -17.2% | [2] -11.7% | [3] -16.4% | [4] 11.8% | [5] -13.8% | [6] 2.2%

[Cu+2].[NH-]CC(=O)NC(Cc1ccccc1)C(=O)O.[NH-]CC(=O)NC(Cc1ccccc1)C(=O)O (centres undefined)
inactive: [1] 30.9% | [2] 2.4% | [3] 10.6% | [4] 17.5% | [5] 0.9% | [6] 10.6%

O=c1cc(-c2ccccc2)[nH]c2c(F)ccc(F)c12
inactive: [1] -27.4% | [2] -46.5% | [3] -34.5% | [4] 11.3% | [5] -34.9% | [6] -18.9%

CC1(C)OC2C(/C=C\C(=O)c3ccccc3)OC(n3ccc(=O)[nH]c3=O)C2O1 (centres undefined)
inactive: [1] -36.6% | [2] 10.3% | [3] 5.6% | [4] 13.4% | [5] -1.55% | [6] -1.5%

COc1cc2c(cc1OC)C(c1c(-c3c(Cl)cccc3Cl)noc1C)=NCC2
inactive: [1] -3.8% | [2] -14.9% | [3] -11.8% | [4] 19.8% | [5] 3.2% | [6] -4.25%

O=Cc1c2cnc(c1O)CSCc1ccc(cc1)CSC2
inactive: [1] 9.55% | [2] 8.45% | [3] 9.35% | [4] -11.7% | [5] -2.9% | [6] 23.5%

COC(=O)CN(CC(=O)NCCCBr)C1CCCCC1N(CC(=O)OC)CC(=O)OC (centres undefined)
inactive: [1] -23.9% | [2] -17.1% | [3] 10.2% | [4] -23% | [5] -26.9% | [6] -22.7%

O=C(Nc1cc(Cl)c(Cl)cc1Cl)C(=O)C(C(=O)c1ccc(Cl)c(Cl)c1)C1OC(=O)c2ccccc21 (centres undefined)
inactive: [1] 19.4% | [2] 8.55% | [3] 0.55% | [4] 27% | [5] 4.05% | [6] 22.6%

Nc1ccc(S(=O)[O-])cc1.Nc1ccc(S(=O)[O-])cc1.[Zn+2]
inactive: [1] -19.2% | [2] -19.9% | [3] -6.15% | [4] -26.5% | [5] 1% | [6] -15.6%

O.O.O=S(=O)(O)C(F)(F)F.[NH2-].[NH2-].[NH2-].[NH2-].[Ru+3]
inactive: [1] -17.8% | [2] 1.8% | [3] -27% | [4] -16.9% | [5] -27.4% | [6] -11.6%

Cn1c2ccc3cc2c(=S)c2cc(ccc21)OCCOCCOCCOCCOCCO3
inactive: [1] 32.1% | [2] -16% | [3] 0.65% | [4] -17% | [5] -13.3% | [6] 9.85%

COc1ccc(/C=C2/C/C(=C/c3ccc(OC)cc3)C2=O)cc1
inactive: [1] 14.2% | [2] 9.25% | [3] 10.2% | [4] 7.2% | [5] 4.65% | [6] 15%
